The values that follow come from the supplement of paper PMC10981050.

Counter-ions that a name gives are not always drawn.

This experiment deals with OCI-AML2. The experiment in a line: cell viability relative to vehicle control; higher = less cytotoxic. Particulars: 10 µM; SRSF2 genotype: wt/wt. Put shortly:
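Each screen used CRISPR-edited mutant and wild-type clones from four leukaemia lines. Compounds were acoustically dispensed at a single 10 µM dose, and CellTiter-Glo luminescence was read after 48 h with the supernatant first removed. Viability was analysed in Genedata Screener and given as percent of the on-plate vehicle control.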
In general, cell viability refers to a read-out of living cells in per cent, often relative to untreated cells. Consider `OCC1OC(OC2OC(CO)C(O)C(O)C2O)C(O)C(O)C1O` [D-(+)-Trehalose Anhydrous], for which the cell viability turned out to be 102%. Take `CCCCCCCCCCCCCCCCCC[N+](C)(C)C` [Trimethyloctadecylammonium bromide]: the cell viability amounted to 2.46%. Next, `CC(C)c1cc(-c2ccc(F)c3ccccc23)nc(N)n1`: 101%.

For the molecule `Cc1nc2n(c(=O)c1CCN1CCC(c3noc4cc(F)ccc34)CC1)CCCC2` [Risperidone (Risperdal)], the cell viability was 99%. `Cc1[nH]c2ccccc2c1C1=C(NCCc2ccc(F)cc2)C(=O)N(C)C1=O`: the cell viability came out at 89.8%.

For the molecule `Cc1nc(N)sc1-c1ccnc(Nc2ccc(N3CCOCC3)cc2)n1`, the cell viability turned out to be 13.7%. Regarding `CN(C)CCC(c1ccc(Br)cc1)c1ccccn1` (configuration not stated) [Brompheniramine hydrogen maleate], the cell viability came to 109%. The result for `C[S+](CC[C@H](N)C(=O)[O-])C[C@H]1O[C@@H](n2cnc3c(N)ncnc32)[C@H](O)[C@@H]1O` (some centres not stated) [Ademetionine disulfate tosylate] reads 110%. For `CNCc1cc(-c2ccccc2F)n(S(=O)(=O)c2cccnc2)c1` [Vonoprazan Fumarate (TAK-438)], the cell viability is 85.7%. Next, `C=CC(=O)N1CC[C@@H](Oc2nc(Nc3ccc(N4CCC(N5CCN(C)CC5)CC4)cc3)c(C(N)=O)nc2CC)C1` [ASP8273 (Naquotinib)]: 24.4%; `CC(=O)NC[C@H]1CN(c2ccc(N3CCOCC3)c(F)c2)C(=O)O1` [Linezolid (Zyvox)]: 86.7%; `CC(C)=CCC[C@](C)(O[C@@H]1O[C@H](CO)[C@@H](O)[C@H](O)[C@H]1O)[C@H]1CC[C@]2(C)[C@@H]1[C@H](O)C[C@@H]1[C@@]3(C)CC[C@H](O)C(C)(C)[C@@H]3[C@@H](O[C@@H]3O[C@H](CO)[C@@H](O)[C@H](O)[C@H]3O[C@@H]3OC[C@@H](O)[C@H](O)[C@H]3O)C[C@]12C` [Notoginsenoside R1]: 96.7%.

In the case of `CC#CC(=O)Nc1ccc2ncnc(Nc3cccc(Br)c3)c2c1`, the cell viability was determined as 6.95%. Next, `Cc1cccc(C#Cc2ccccc2)n1`: 87.5%; `CO/N=C(\C(=O)N[C@@H]1C(=O)N2C(C(=O)O)=C(CSc3nnnn3C)CS[C@H]12)c1csc(N)n1` [Cefmenoxime hydrochloride]: 101%; `CC1(C)CC(=O)c2c(C(F)(F)F)nn(-c3ccc(C(N)=O)c(N[C@H]4CC[C@H](O)CC4)c3)c2C1`: 21.4%.

As for `CC1(C)C=Cc2c(ccc3c2OC[C@@H](c2ccc(O)cc2O)C3)O1` [Glabridin], the cell viability stood at 89.4%. Next, `COc1cccc(-c2cc(NCc3ccc4c(c3)OCO4)nc(N)n2)c1` [Wnt agonist 1]: 13.1%; `CNC1CCC(N(Cc2cccc(-c3ccncc3)c2)C(=O)c2sc3ccccc3c2Cl)CC1` (configuration not stated) [Smoothened Agonist (SAG) HCl]: 26.1%; `NCCCCCNCC12CC3CC(CC(C3)C1)C2` [IEM 1754 dihydrobroMide]: 100%.

In the case of `NC(=S)c1ccncc1` [Thioisonicotinamide], the cell viability was 110%.

In the case of `C[C@@]1(F)[C@H](O)[C@@H](CO)O[C@H]1n1ccc(=O)[nH]c1=O` [2'-deoxy-2'-fluoro-2'-C-methyluridine], the cell viability was found to be 104%. In the case of `Nc1cccc2c1CN(C1CCC(=O)NC1=O)C2=O` (configuration not stated) [Lenalidomide (CC-5013)], the cell viability amounted to 113%. The result for `Cc1ccccc1N1C(=O)c2cc(S(N)(=O)=O)c(Cl)cc2NC1C` (configuration not stated) [Metolazone (Zaroxolyn)] reads 98.3%; that for `CCC/C=C1\OC(=O)C2=C1CCC=C2` [Ligustilide], 63.9%; that for `OC[C@@H](O)[C@@H](O)[C@H](O)[C@H](O)CO` [D-Mannitol (Osmitrol)], 100%. Next, `CN(C)CCCN1c2ccccc2Sc2ccc(Cl)cc21` [Chlorpromazine HCl]: 28.6%; `CCOC(=O)c1ccc(C#Cc2ccc3c(c2)C(C)(C)CCS3)nc1` [Tazarotene (Avage)]: 27.8%; `OC[C@H]1O[C@@H](OCCc2ccc(O)cc2)[C@H](O)[C@@H](O)[C@@H]1O` [Salidroside (Rhodioloside)]: 94.6%. Next, `C=C[C@]1(C)C[C@@H](OC(=O)CSC(C)(C)CNC(=O)[C@H](N)C(C)C)[C@]2(C)[C@H](C)CC[C@]3(CCC(=O)[C@H]32)[C@@H](C)[C@@H]1O` [Valnemulin HCl]: 65.5%; `CCS(=O)(=O)CCn1c([N+](=O)[O-])cnc1C` [Tinidazole]: 102%.

Take `O=C(Cc1ccc(-c2ccc(OCCN3CCOCC3)cc2)cn1)NCc1ccccc1`: the cell viability was 8.35%.
